Compound activity from PubChem.
HCV inhibitor – inhibitors of hepatitis C virus infection. Huh7.5.1 HCVcc-Cre infection, luciferase reporter, 44 h. Potency, µM (doses to about 41.8 µM), hits mostly inhibitors. hit rate 3.4% among 340,000. AID 651820
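Whole-lifecycle infectious HCVcc-Cre system; cells 1,000/well, compound then virus (~0.5 moi) added 4 h after plating, 44 h culture. Luciferase read 15 sec following 15 min substrate incubation, room temp.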
Pf growth 96h – P. falciparum growth inhibition at 96 hours; P. falciparum luciferase reporter growth, 96 h; Potency, µM (titrated, usually from 28.7 µM), actives largely listed as inhibitors; hit rate 6.9% among 320,000; AID 504834
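Erythrocytes infected with luciferase-expressing P. falciparum were dispensed at 2% hematocrit and 0.05% parasitemia (final), then incubated with compounds 96 hours at 37 C in 5% CO2. Luminescence after detection reagent addition reported growth.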
Pf growth 48h – P. falciparum growth inhibition at 48 hours (one generation). P. falciparum luciferase growth in erythrocytes, 48 h. Potency, µM (top dose mostly 28.7 µM), most hits filed as inhibitors. hit rate 5.9% among 310,000. AID 504832
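Luminescence readout; reporter = integrated firefly luciferase in P. falciparum. RBC culture at 2% hematocrit, 0.1% parasitemia final, 37 C/5% CO2; decreased signal taken as growth inhibition.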
HCMV inh – inhibitors of human cytomegalovirus; AID 1259415; activity change, negative = inhibition, % at 57.5 µM; HFF cells, HCMV-luciferase reporter, 72 h; hits give low values; hit rate 4.5% among 410,000; in the data active = activity change below about -60%; inconclusive = no clear call, values can overlap the other calls; inactive = above about -39%
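Screen run at 2 compound doses on HFFs infected with reporter HCMV, MOI 1 PFU/cell. Luciferase activity from cell lysates at 72 h post infection gave inhibition relative to buffer-only and Salinomycin wells.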
Of the large screens only hits and unclear results are named; the others gave an inactive call; ! = not active in a repeat. A selection: hits, their analogues and other compounds. The true share with any hit is near 13%. Unless noted, calls come from the whole dose curve; as a rule, active = well fitted inhibition curve with a large enough effect; inconclusive = small, poorly fitted or top-dose-only effect, or another doubt; inactive = no such curve, though single readings can be large or run the other way.

COc1ccc(OCC(O)Cn2c(=N)n(CCN3CCOCC3)c3ccccc32)cc1 (stereo unspecified)	Pf growth 48h inconclusive (no result: Pf growth 96h)
COc1ccc(NC(=O)c2c(NCc3ccc(C)o3)sc3c2CCCCC3)c(OC)c1	none (no result: HCV inhibitor, Pf growth 96h, Pf growth 48h)
CCc1ccc(CN2CCC(Oc3cc(C(=O)NC4CC4)ccc3OC)CC2)cc1	none (no result: HCV inhibitor, Pf growth 96h, Pf growth 48h)
CCCCSc1nnc2n(CCc3ccccc3)c(=O)c3c4c(sc3n12)COC(C)(C)C4	Pf growth 96h 1.7µM
Cc1cccc(NC(=O)CSc2nnc(CNC(=O)c3ccco3)o2)c1	Pf growth 96h 10µM
Cc1ccc(Nc2nnc(SCC(=O)Nc3ccccc3[N+](=O)[O-])s2)cc1	Pf growth 96h 10µM
COCCN=C1Sc2nc3ccc(C)cc3cc2CN1Cc1ccco1	Pf growth 96h inconclusive (no result: Pf growth 48h)
CCOc1ccc(NC(=O)CC2C(=O)N(c3cccc(C)c3)C(=O)N2Cc2cccnc2)cc1 (stereo unspecified)	none (no result: HCV inhibitor, Pf growth 96h, Pf growth 48h)
Cc1cccc(NC(=O)C2CCN(S(=O)(=O)c3ccc4c(c3)CCCN4C(=O)C3CCC3)CC2)c1	none (no result: HCV inhibitor, Pf growth 96h, Pf growth 48h)
CCOC(=O)Nc1ccc([N+](=O)[O-])cc1OC	none (no result: Pf growth 96h, Pf growth 48h)
COc1ccc(-c2nc(C#N)c(NC(C)c3ccccc3)o2)cc1OC (stereo unspecified)	HCV inhibitor inconclusive, Pf growth 96h inconclusive, Pf growth 48h 15µM
COc1cccc2c1C1COC3C4CC(C(=O)O)C(C(C2)N13)N4C (stereo unspecified)	HCV inhibitor inconclusive, HCMV inh -96 (no result: Pf growth 96h, Pf growth 48h)
C=C(C)COc1ccc2c(C)c(CC(=O)N3C[C@H]4C[C@@H](C3)c3cccc(=O)n3C4)c(=O)oc2c1	Pf growth 96h inconclusive, Pf growth 48h inconclusive
CSc1c(CC(=O)Nc2ccccc2Cl)n(Cc2ccccc2)c2ccccc12	Pf growth 96h inconclusive, Pf growth 48h inconclusive
CCC(=O)N1CCC1(C)C(=O)Nc1cccc2cccnc12 (stereo unspecified)	none (no result: HCV inhibitor, Pf growth 96h, Pf growth 48h)
O=C(CSc1nn(-c2ccccc2)c(=S)s1)Nn1cnnc1	none
C=CCN1C(=O)/C(=C2/Sc3ccc(OC)cc3N2CC)SC1=S	Pf growth 96h inconclusive
CC(C)(C)NC(=O)c1ccc2c(c1)N(CC(=O)N1CCCC1)C(=O)C(C)(C)O2	Pf growth 96h inconclusive
O=C(Nc1ccc(Cl)cc1)c1ccc(CN2CCc3ccccc3C2)cc1	HCV inhibitor 1.6µM, Pf growth 96h inconclusive
Cc1cc(N2CCN(Cc3nc(-c4ccc(F)cc4)oc3C)CC2)cc(C)n1	HCV inhibitor inconclusive, Pf growth 96h 12µM, Pf growth 48h inconclusive, HCMV inh inconclusive
O=C(COc1ccccc1)Nc1ccccc1C(=O)OCc1cc(=O)n2nc(C3CC3)sc2n1	none (no result: HCV inhibitor, Pf growth 96h, Pf growth 48h)
Cc1ccc(CNC(=O)CCc2c(C)nn(-c3ccc(N4CCCCC4)nn3)c2C)cc1	none (no result: HCV inhibitor, Pf growth 96h, Pf growth 48h)
COc1ccccc1CNC(=O)C1CCN(Cc2nc(-c3ccc(OC)c(OC)c3)oc2C)CC1	none (no result: HCV inhibitor, Pf growth 96h, Pf growth 48h)
CCOC(=O)Nc1ccc(OC)c([N+](=O)[O-])c1	Pf growth 48h 15µM
CCC(C)NC(=O)c1ccc(CN2CCc3ccccc3C2)cc1 (stereo unspecified)	none
CC(=O)C1=C(O)C(=O)N(c2ccc(Br)cn2)C1c1ccccc1[N+](=O)[O-] (stereo unspecified)	none
Cc1ccccc1Cn1c2ccccc2c2cn[nH]c(=O)c21	HCV inhibitor inconclusive, Pf growth 96h 10µM, Pf growth 48h inconclusive
Cc1ccc(/C=N/Nc2ccnc3cc(Cl)ccc23)c(C)c1	HCV inhibitor 10µM, Pf growth 96h inconclusive, Pf growth 48h 0.21µM, HCMV inh -76
COc1ccccc1CNC(=O)C(=O)NCC(c1cccnc1)N1CCN(c2ccccc2)CC1 (stereo unspecified)	none (no result: HCV inhibitor, Pf growth 96h, Pf growth 48h)
COc1ccc(C2=C(CN(C)C)C(c3ccccc3)c3ccccc3O2)cc1 (stereo unspecified)	Pf growth 96h 2.6µM, Pf growth 48h 4.7µM
COc1cc(NC(=S)NCc2ccco2)cc(OC)c1OC	Pf growth 96h 5.2µM
O=C(Cc1ccc(-c2ccccc2)cc1)NNC(=S)NCc1ccco1	HCV inhibitor 11µM, Pf growth 96h inconclusive
